# Data reported in PubChem BioAssay (Tox21).
# Inconclusive results are not listed. Entries that show only a call come without a potency. Activity calls are given as the source filed them. Calls follow the shape of the dose curve; as a rule, active = well fitted curve in the direction sought with a large enough effect in the repeat runs; inconclusive = weak or mixed curves; inactive = no such curve, though single readings can be large; an effect the other way counts as inactive or inconclusive.
# What was measured:
# [1] = molecular target: Cytochrome P450 2C19 (Homo sapiens) (UniProt P33261); assay: Cytochrome P450 Family 2 Subfamily C Member 19 (CYP2C19) small molecule antagonists: luciferase reporter qHTS assay (AID 1671197); also: nearly all actives have a fitted effect of over 65% in size; as to activity change, negative = inhibition: series mostly up to about 120 µM
# Summary of the method: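 P450-Glo CYP2C19 system: enzyme-substrate mix with compound 10 min at room temperature, then NADPH regeneration solution, 1 h at 37C. Proluciferin-to-luciferin conversion detected by luminescence after 20 min with detection reagent; ketoconazole as positive control.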
# [2] = molecular target: Cytochrome P450 2C9 (Homo sapiens) (UniProt P11712); assay: Cytochrome P450 Family 2 Subfamily C Member 9 (CYP2C9) small molecule antagonists: luciferase reporter qHTS assay (AID 1671198); also: nearly all actives have a fitted effect of over 50% in size; as to activity change, negative = inhibition: series mostly up to about 120 µM
# Summary of the method: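 Enzyme-substrate mix preincubated with compound 10 min at room temperature; reaction started with NADPH regeneration solution, 1 h 37C. Luminescent luciferin product read after 20 min detection reagent.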
# [3] = molecular target: Cytochrome P450 3A4 (Homo sapiens) (UniProt P08684); assay: Cytochrome P450 Family 3 Subfamily A Member 4 (CYP3A4) small molecule antagonists: luciferase reporter qHTS assay (AID 1671201); also: nearly all actives have a fitted effect of over 50% in size; as to activity change, negative = inhibition: series mostly up to about 120 µM
# Summary of the method: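 Proluciferin-to-luciferin conversion by CYP3A4, NADPH-regenerated, 1 h RT; luminescence read as RLU. Ketoconazole as control.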
# [4] = molecular target: Cytochrome P450 1A2 (Homo sapiens) (UniProt P05177); assay: Cytochrome P450 Family 1 Subfamily A Member 2 (CYP1A2) small molecule antagonists: luciferase reporter qHTS assay (AID 1671199); also: nearly all actives have a fitted effect of over 50% in size; as to activity change, negative = inhibition: series mostly up to about 120 µM
# Summary of the method: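 Inhibition of CYP1A2 conversion of proluciferin to luciferin, detected by luminescence. Reaction run 1 h at room temperature with NADPH regeneration after brief compound preincubation.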
# [5] = molecular target: Voltage-gated inwardly rectifying potassium channel KCNH2 (Homo sapiens) (UniProt Q12809); assay: Human Ether-a-go-go-Related Gene (hERG) channel small molecule antagonists: fluorescence cell-based qHTS assay (AID 1671200); also: nearly all actives have a fitted effect of over 50% in size;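 as to activity change, negative = inhibition: hERG-expressing U2OS cells given a thallium stimulus after FluxOR II dye loading; series mostly up to about 77 µM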
# Summary of the method: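 Kinetic two-minute fluorescence traces, sampled at 1 s, were collected following thallium stimulus of U2OS cells (1000 per well) that had been cultured overnight at 37 C and loaded with FluxOR II.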
# Potency is read from the fitted curve at half-maximal effect.
# Cytochrome P450 2C19 (Homo sapiens), sequence (P33261 whole entry, looked up): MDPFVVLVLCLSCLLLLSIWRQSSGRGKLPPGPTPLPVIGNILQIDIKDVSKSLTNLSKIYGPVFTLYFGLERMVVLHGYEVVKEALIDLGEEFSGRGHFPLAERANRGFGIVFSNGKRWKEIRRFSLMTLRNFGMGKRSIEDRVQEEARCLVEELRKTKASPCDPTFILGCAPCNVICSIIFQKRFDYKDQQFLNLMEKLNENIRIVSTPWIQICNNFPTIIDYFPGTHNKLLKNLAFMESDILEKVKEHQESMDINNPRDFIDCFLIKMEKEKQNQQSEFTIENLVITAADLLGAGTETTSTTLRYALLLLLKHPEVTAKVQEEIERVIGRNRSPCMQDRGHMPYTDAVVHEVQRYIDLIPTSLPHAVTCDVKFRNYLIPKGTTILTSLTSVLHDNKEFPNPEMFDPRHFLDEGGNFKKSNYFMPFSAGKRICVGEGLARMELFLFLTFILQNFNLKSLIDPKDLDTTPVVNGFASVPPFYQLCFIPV
# Cytochrome P450 3A4 (Homo sapiens), sequence (P08684 whole entry, looked up): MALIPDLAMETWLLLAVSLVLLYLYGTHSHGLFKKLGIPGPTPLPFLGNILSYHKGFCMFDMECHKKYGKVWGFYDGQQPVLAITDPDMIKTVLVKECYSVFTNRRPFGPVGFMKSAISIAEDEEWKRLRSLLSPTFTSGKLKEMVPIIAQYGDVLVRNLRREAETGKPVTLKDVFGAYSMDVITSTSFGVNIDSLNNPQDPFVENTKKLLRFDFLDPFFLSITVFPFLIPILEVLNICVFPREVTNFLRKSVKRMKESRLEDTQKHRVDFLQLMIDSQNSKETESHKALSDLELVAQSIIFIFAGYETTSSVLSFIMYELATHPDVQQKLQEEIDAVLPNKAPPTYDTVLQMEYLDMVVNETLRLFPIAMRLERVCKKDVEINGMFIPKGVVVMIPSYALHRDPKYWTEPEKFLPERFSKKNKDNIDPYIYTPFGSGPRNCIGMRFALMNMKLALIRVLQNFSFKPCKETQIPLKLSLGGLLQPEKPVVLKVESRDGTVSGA
# Cytochrome P450 2C9 (Homo sapiens), sequence (P11712 whole entry, looked up): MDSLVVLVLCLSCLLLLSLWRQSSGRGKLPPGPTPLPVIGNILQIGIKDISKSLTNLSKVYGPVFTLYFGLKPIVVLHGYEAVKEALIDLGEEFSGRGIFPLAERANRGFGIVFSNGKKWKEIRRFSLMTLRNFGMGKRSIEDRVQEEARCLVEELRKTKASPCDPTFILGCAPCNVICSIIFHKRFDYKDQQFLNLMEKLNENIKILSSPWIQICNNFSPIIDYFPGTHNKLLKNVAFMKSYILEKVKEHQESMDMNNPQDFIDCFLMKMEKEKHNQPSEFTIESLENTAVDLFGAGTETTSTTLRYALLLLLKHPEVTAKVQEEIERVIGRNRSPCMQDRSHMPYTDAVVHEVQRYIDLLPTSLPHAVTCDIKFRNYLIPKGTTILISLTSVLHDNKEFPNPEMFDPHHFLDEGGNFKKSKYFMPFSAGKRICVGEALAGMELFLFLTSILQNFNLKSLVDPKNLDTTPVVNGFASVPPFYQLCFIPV
# Cytochrome P450 1A2 (Homo sapiens), sequence (P05177 whole entry, looked up): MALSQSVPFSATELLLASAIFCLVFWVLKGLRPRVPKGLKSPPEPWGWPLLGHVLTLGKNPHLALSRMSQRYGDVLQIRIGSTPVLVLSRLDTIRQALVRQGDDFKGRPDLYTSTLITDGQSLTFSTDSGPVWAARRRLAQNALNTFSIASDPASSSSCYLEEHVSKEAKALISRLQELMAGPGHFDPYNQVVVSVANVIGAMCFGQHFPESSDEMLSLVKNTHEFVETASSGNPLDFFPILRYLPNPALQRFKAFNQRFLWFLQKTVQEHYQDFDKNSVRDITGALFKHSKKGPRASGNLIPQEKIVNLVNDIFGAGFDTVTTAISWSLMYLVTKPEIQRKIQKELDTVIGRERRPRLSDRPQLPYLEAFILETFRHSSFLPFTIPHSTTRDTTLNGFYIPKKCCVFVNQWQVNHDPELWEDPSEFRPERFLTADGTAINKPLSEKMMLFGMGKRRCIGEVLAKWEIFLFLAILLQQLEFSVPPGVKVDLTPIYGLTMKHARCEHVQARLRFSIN
# Voltage-gated inwardly rectifying potassium channel KCNH2 (Homo sapiens), sequence (Q12809 whole entry, looked up): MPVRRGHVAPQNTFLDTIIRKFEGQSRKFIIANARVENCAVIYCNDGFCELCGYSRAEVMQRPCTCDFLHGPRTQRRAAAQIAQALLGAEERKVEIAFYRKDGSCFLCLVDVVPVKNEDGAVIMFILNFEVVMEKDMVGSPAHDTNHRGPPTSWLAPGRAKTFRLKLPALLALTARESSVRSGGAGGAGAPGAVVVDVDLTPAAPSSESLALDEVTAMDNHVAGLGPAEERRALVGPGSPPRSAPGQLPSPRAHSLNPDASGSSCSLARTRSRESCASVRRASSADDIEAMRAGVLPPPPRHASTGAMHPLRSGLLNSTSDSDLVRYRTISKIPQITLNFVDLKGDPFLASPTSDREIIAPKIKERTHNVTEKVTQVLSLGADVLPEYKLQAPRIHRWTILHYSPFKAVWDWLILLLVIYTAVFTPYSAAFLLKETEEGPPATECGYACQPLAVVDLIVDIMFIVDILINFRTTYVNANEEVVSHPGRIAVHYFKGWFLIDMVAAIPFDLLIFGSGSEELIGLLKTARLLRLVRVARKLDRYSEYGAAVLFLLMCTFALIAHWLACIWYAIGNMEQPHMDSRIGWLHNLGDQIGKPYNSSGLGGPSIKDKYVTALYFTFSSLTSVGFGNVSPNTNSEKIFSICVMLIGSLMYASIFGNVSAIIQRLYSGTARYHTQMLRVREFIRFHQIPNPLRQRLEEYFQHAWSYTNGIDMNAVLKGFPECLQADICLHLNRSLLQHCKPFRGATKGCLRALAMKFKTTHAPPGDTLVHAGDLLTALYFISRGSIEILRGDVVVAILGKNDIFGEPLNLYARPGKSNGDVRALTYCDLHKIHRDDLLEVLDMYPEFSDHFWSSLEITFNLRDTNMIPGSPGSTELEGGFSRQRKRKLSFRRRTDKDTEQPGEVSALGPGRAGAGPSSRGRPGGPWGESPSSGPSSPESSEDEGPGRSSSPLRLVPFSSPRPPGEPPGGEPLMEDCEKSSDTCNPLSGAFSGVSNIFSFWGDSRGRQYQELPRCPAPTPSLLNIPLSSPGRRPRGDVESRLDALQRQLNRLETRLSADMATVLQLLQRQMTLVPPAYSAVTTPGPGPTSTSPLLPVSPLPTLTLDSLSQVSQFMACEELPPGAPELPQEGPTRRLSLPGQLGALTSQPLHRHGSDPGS
smiles,measurement,setting,value
C/C=C/C=C/CCCCCCCO,Potency,[1],25.2 µM (active)
same,Potency,[2],7.1 µM (active)
same,Potency,[3],15.9 µM (active)
Cc1occc1C(=O)Nc1ccc(C(=O)N2CCC(F)(F)/C(=C\C(=O)N3CCC(N4CCCCC4)CC3)c3ccccc32)cc1,Potency,[1],inactive
same,Potency,[4],9.9 µM (active)
same,Potency,[5],6.09 µM (active)
same,Potency,[3],0.394 µM (active)
C=CCNc1nc(NCC=C)nc(N2CCN(C(c3ccc(F)cc3)c3ccc(F)cc3)CC2)n1,Potency,[1],inactive
same,Potency,[4],inactive
Cc1cc(OI)c(C(C)C)cc1-c1cc(C(C)C)c(OI)cc1C,Potency,[1],8.71 µM (active)
same,Potency,[2],17.4 µM (active)
same,Potency,[5],inactive
same,Potency,[3],inactive
C[C@@H]1C[C@H]2[C@@H]3CCC4=CC(=O)C=C[C@]4(C)[C@@]3(F)[C@@H](O)C[C@]2(C)[C@H]1C(=O)CO,Potency,[1],8.71 µM (active)
same,Potency,[4],inactive
same,Potency,[5],inactive
O=C(CCCCCCCCC#CI)Oc1ccccc1,Potency,[1],inactive
same,Potency,[2],17.4 µM (active)
same,Potency,[5],inactive
same,Potency,[3],inactive
O=[N+]([O-])c1cccc(S(=O)(=O)NCCNS(=O)(=O)c2cccc([N+](=O)[O-])c2)c1,Potency,[1],3.09 µM (active)
same,Potency,[4],inactive
CC(C)CCCC(=O)O,Potency,[1],inactive
same,Potency,[4],inactive
same,Potency,[5],inactive
same,Potency,[3],inactive
CCCCCC=CCC=CCCCCCCCC(=O)OCC,Potency,[1],21.9 µM (active)
same,Potency,[4],27.5 µM (active)
CCCCCCCCCCCCCCCCBr,"activity change, negative = inhibition",[1],0.164% [at 23.6 µM] (inactive)
same,"activity change, negative = inhibition",[2],-1.68% [at 23.6 µM] (inactive)
same,"activity change, negative = inhibition",[3],-0.429% [at 23.6 µM] (inactive)
CCOC(=O)C(C)Oc1ccc(Oc2nc3ccc(Cl)cc3o2)cc1 (stereo unspecified),Potency,[1],31.7 µM (active)
same,Potency,[4],31.7 µM (active)
same,Potency,[5],34.7 µM (active)
same,Potency,[3],inactive
c1cnc2c(n1)CCCC2,Potency,[1],inactive
same,Potency,[4],inactive
same,Potency,[5],inactive
same,Potency,[3],inactive
ON(Cc1ccccc1)Cc1ccccc1,Potency,[1],7.1 µM (active)
same,Potency,[4],5.64 µM (active)
same,Potency,[5],inactive
same,Potency,[3],10 µM (active)
Cc1cc(S(=O)(=O)O)ccc1N=Nc1c(O)ccc2ccccc12,Potency,[1],20 µM (active)
same,Potency,[4],25.2 µM (active)
same,Potency,[5],inactive
same,Potency,[3],39.9 µM (active)
O=C(CCCCCCC(=O)Nc1ccccc1)NO,Potency,[1],7.76 µM (active)
same,Potency,[4],12.9 µM (active)
same,Potency,[5],inactive
same,Potency,[3],inactive
COc1cc2c(cc1OC)-c1cc(=Nc3c(C)cc(C)cc3C)n(C)c(=O)n1CC2,Potency,[1],17.4 µM (active)
same,Potency,[4],inactive
CCCCC(CC)CNCC(CC)CCCC (stereo unspecified),Potency,[1],35.3 µM (active)
same,Potency,[2],inactive
same,Potency,[5],inactive
same,Potency,[3],inactive
CC1CC(O)CC(C)(C)C1 (stereo unspecified),Potency,[1],inactive
same,Potency,[2],inactive
same,Potency,[5],inactive
same,Potency,[3],inactive
C1COCO1,Potency,[1],inactive
same,Potency,[4],inactive
same,Potency,[5],inactive
same,Potency,[3],inactive
CCCCC(=O)O[C@]1(C(=O)CO)CC[C@H]2[C@@H]3CCC4=CC(=O)CC[C@]4(C)[C@H]3[C@@H](O)C[C@@]21C,Potency,[1],inactive
same,Potency,[4],inactive
same,Potency,[5],inactive
same,Potency,[3],3.47 µM (active)
CC(=O)Nc1ccc(N)cc1,Potency,[1],inactive
same,Potency,[4],40.5 µM (active)
same,Potency,[5],inactive
same,Potency,[3],28.7 µM (active)
CCN(Cc1cccc(S(=O)(=O)O)c1)c1ccc(C(=C2C=CC(=[N+](CC)Cc3cccc(S(=O)(=O)[O-])c3)C=C2)c2ccccc2)cc1,Potency,[1],62.8 µM (active)
same,Potency,[4],inactive
[O]=[Bi],"activity change, negative = inhibition",[1],-17.2% [at 10.5 µM] (inactive)
same,"activity change, negative = inhibition",[4],-11% [at 10.5 µM] (inactive)
same,"activity change, negative = inhibition",[3],0.199% [at 10.5 µM] (inactive)
Cc1ccc(S)cc1,Potency,[1],39.9 µM (active)
same,Potency,[4],31.7 µM (active)
same,Potency,[5],inactive
same,Potency,[3],inactive
O=C(CS)OCCOC(=O)CS,Potency,[1],inactive
same,Potency,[4],39.9 µM (active)
same,Potency,[3],28.3 µM (active)
Cc1cnc(C)c(C)n1,Potency,[1],inactive
same,Potency,[5],inactive
same,Potency,[3],inactive
CC1(C)O[C@@H]2C[C@H]3[C@@H]4CCC5=CC(=O)C=C[C@]5(C)[C@H]4[C@@H](O)C[C@]3(C)[C@]2(C(=O)CO)O1,Potency,[1],inactive
same,Potency,[4],inactive
same,Potency,[5],inactive
same,Potency,[3],3.47 µM (active)
C[C@]12CCC(=O)C=C1C=C[C@@H]1[C@@H]2CC[C@@]2(C)[C@H]1CC[C@@]21CCC(=O)O1,Potency,[1],1.1 µM (active)
same,Potency,[4],inactive
same,Potency,[5],inactive
same,Potency,[3],inactive
CCOC(=O)c1ccccc1C,Potency,[1],inactive
same,Potency,[5],inactive
same,Potency,[3],inactive
CC(C)CCCCCCOC(=O)CCCCC(=O)OCCCCCCC(C)C,Potency,[1],inactive
same,Potency,[4],35.6 µM (active)
same,Potency,[3],inactive
Cc1nc2ccccc2s1,Potency,[1],80.2 µM (active)
same,Potency,[5],inactive
same,Potency,[3],inactive
COC(OC)(C(=O)c1ccccc1)c1ccccc1,Potency,[1],10 µM (active)
same,Potency,[4],inactive
same,Potency,[3],inactive
CC(N)CN (stereo unspecified),Potency,[1],60.5 µM (active)
same,Potency,[4],inactive
same,Potency,[3],inactive
